Source: PubChem BioAssay (NCI)
About 79,000 compounds went through this panel and 15% of them were active in at least one assay; those are over-represented in the sample as a whole. Active and inactive are the calls of the source. No stated cut-off is given here; in the data, active means growth inhibition above about 70%; inactive means the rest.

Columns and labels:
[1] = NCI Yeast Anticancer Drug Screen. Data for the rad50 strain (AID 155);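 further: 0% = growth of vehicle-only cultures of the same strain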; conditions: S. cerevisiae rad50 strain growth inhibition; at 50.0 µM; active compounds read high
Summary of the method: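 Relative growth inhibition (compound vs vehicle) was measured in yeast with a defined repair-gene alteration.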

[2] = NCI Yeast Anticancer Drug Screen. Data for the mec2-1 strain (AID 157); conditions: S. cerevisiae mec2-1 strain, at 50.0 µM, active compounds read high
Summary of the method: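 Each compound was tested on mec2-1 yeast, a strain altered in DNA damage repair or cell cycle control. Growth inhibition is reported relative to vehicle.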

[3] = NCI Yeast Anticancer Drug Screen. Data for the sgs1 mgt1 strain (AID 161);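 further: 0% = growth of cultures given vehicle only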; conditions: S. cerevisiae sgs1 mgt1 strain, at 50.0 µM, active compounds read high
Summary of the method: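 Genetically altered yeast, compound exposure, growth inhibition relative to vehicle.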

[4] = NCI Yeast Anticancer Drug Screen. Data for the cln2 rad14 strain (AID 165);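 further: 0% = growth equal to vehicle treated cultures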; conditions: S. cerevisiae cln2 rad14 strain, at 50.0 µM, active compounds read high
Summary of the method: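 Test compounds were added to cln2 rad14 yeast cultures; inhibition of growth was then determined by comparison with vehicle treatment.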

[5] = NCI Yeast Anticancer Drug Screen. Data for the bub3 strain (AID 167); conditions: S. cerevisiae bub3 mutant strain, at 50.0 µM, active compounds read high
Summary of the method: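 Screening used yeast with an engineered genetic alteration affecting cell cycle control. Compound-exposed cultures were compared with vehicle cultures, and reduced growth was taken as inhibition.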

[6] = NCI Yeast Anticancer Drug Screen. Data for the mlh1 rad18 strain (AID 175); conditions: S. cerevisiae mlh1 rad18 strain growth inhibition; at 50.0 µM; active compounds read high
Summary of the method: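 Inhibition values reflect reduced growth of mutant yeast versus vehicle-treated controls following compound exposure; the mutations affect DNA damage repair.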

Measured: growth inhibition

Clc1ccccc1/C=C1\c2ccc(Br)cc2-c2cccc[n+]21
active: [1] 92.1% | [2] 95.8% | [3] 95.5% | [4] 91.4% | [5] 93% | [6] 95.7%

OC1CCSc2ccccc21 (stereo not given)
inactive: [1] 28.6% | [2] 10.3% | [3] 23.9% | [4] 9.7% | [5] 23.6% | [6] 23.2%

COc1cc(C2c3cc4c(cc3OC(Nc3ccccc3)C2C)OCO4)cc(OC)c1OC (stereo not given)
inactive: [1] -12.7% | [2] 5.6% | [3] 2.95% | [4] -10.6% | [5] -6.5% | [6] 20.8%

O=c1[nH]c(=O)c2nnoc2[nH]1
inactive: [1] 12.4% | [2] 7.65% | [3] 4.55% | [4] -20.2% | [5] 7.4% | [6] -16.5%

BrC=C1c2ccccc2-c2ccccc21
inactive: [1] 5.45% | [2] -7.35% | [3] 3.9% | [4] 22.6% | [5] 2.35% | [6] 4.55%

O=C(O)[C@@H]1OCCOCCO[C@@H](C(=O)O)[C@H](C(=O)O)OCCOCCO[C@H]1C(=O)O
inactive: [1] 14.7% | [2] 0.05% | [3] -8.05% | [4] 14.4% | [5] 2.25% | [6] -6.4%

Brc1ccccc1C=NC12CC3CC(CC(C3)C1)C2
inactive: [1] -2.55% | [2] -7.5% | [3] 2.25% | [4] -55.1% | [5] -3.45% | [6] -5%

COc1cc2c(cc1OC)C(C(=O)O)C(c1ccccc1)N(C)C2=O (stereo not given)
inactive: [1] -36.8% | [2] -11.8% | [3] -6.5% | [4] 19.4% | [5] -13.2% | [6] 3.25%

CCCCCCCCCCCCCCCCC/C(CC)=N/Nc1ccc([N+](=O)[O-])cc1[N+](=O)[O-]
inactive: [1] -16.9% | [2] 3.9% | [3] -24.6% | [4] -38.8% | [5] -3.2% | [6] -9.1%

Cc1ccc(Cc2n[nH]c(=O)n2/N=C\CC/C=N\n2c(Cc3ccc(C)cc3)n[nH]c2=O)cc1
inactive: [1] -13.9% | [2] -23.6% | [3] -18.1% | [4] -0.9% | [5] -28.9% | [6] -4.05%

CC(C)=CCc1c(O)ccc(C(=O)C2C(c3c(O)cc(-c4cc5ccc(O)cc5o4)cc3O)C=C(C)CC2c2ccc(O)cc2O)c1O (stereo not given)
active: [1] 87% | [2] 90.7% | [3] 90% | [4] 89.4% | [5] 88.2% | [6] 87.9%

O=C(O)[C@H](c1ccccc1)[C@@H](C(=O)O)c1ccccc1
inactive: [1] -8.25% | [2] -5.75% | [3] -8.35% | [4] -3.35% | [5] -53.8% | [6] -1.4%

CCOC(=O)C[N+]1(C)CCC(O)CC1 (stereo not given)
inactive: [1] 3.15% | [2] 26.1% | [3] -2.55% | [4] -0.45% | [5] 16.6% | [6] 7.55%

Cc1cc(O)ccc1N=Nc1ccc(S(=O)(=O)O)cc1
inactive: [1] -26.8% | [2] -10.2% | [3] -10.6% | [4] 2.55% | [5] 4.55% | [6] -12.5%

C=C1C2CC3CCC2C(OC(=O)c2ccccc2C(=O)O)C13 (stereo not given)
inactive: [1] -0.45% | [2] -11.2% | [3] 1.4% | [4] 14.8% | [5] -2.2% | [6] -19.3%

CN(C)CCC(C(=O)NCc1ccccc1)C(=O)NCc1ccccc1
inactive: [1] -6.1% | [2] -9.95% | [3] 1.3% | [4] -17.4% | [5] -2.55% | [6] -17.2%

O=c1[nH]nc(Sc2ccccc2)c(=O)[nH]1
inactive: [1] -11.8% | [2] -3.4% | [3] -12.6% | [4] -10.4% | [5] -11.4% | [6] -14.9%

COC(=O)C1CCc2c(ccc3cc(OC)ccc23)C1(C)C(=O)OC (stereo not given)
inactive: [1] -14.5% | [2] -7.65% | [3] -7.4% | [4] -40.1% | [5] -2.2% | [6] -10.2%

N#CC(C(=O)O)C1(C(C#N)C(=O)O)CCN(Cc2ccccc2)CC1 (stereo not given)
inactive: [1] -9.9% | [2] -5.1% | [3] 40.5% | [4] -21.9% | [5] -2.15% | [6] -10.1%

O=C(O)CC1CC(=O)OC1(c1ccccc1)c1ccccc1 (stereo not given)
inactive: [1] 18% | [2] 11.6% | [3] 20.9% | [4] 2.8% | [5] 8.15% | [6] 6.45%
